This is part of a sample that, as a whole, favours compounds with a hit. Of some 83,000 tested, about 20% had one in any assay.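 48-hour exposure, single concentration, 96-well plates; percent growth endpoint where 0 means no net growth. Active: below 10.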 Active and inactive are the calls of the source.
What was measured:
Assay in all cases: NCI-60 one-dose screen, 48 h (100 = growth as untreated, 0 = no growth, -100 = all killed)
HCT-15 colon = details: 10 µM
HT29 colon = details: 10 µM
SNB-19 CNS = details: 10 µM
U251 CNS = details: 10 µM
PC-3 prostate = details: 10 µM
SK-MEL-5 melanoma = details: 10 µM
UACC-62 melanoma = details: 10 µM unless noted
LOX IMVI melanoma = details: 10 µM
SK-MEL-28 melanoma = details: 10 µM
EKVX NSCLC = details: 10 µM
SN12C renal = details: 10 µM
UO-31 renal = details: 10 µM
TK-10 renal = details: 10 µM unless noted
ACHN renal = details: 10 µM
CAKI-1 renal = details: 10 µM
A498 renal = details: 10 µM
CCRF-CEM leukemia = details: 10 µM
MOLT-4 leukemia = details: 10 µM
SK-MEL-2 melanoma = details: 10 µM
SNB-75 CNS = details: 10 µM

Measured: growth

NC(=O)N/N=C\c1ccco1
inactive: HCT-15 colon 107% | HT29 colon 103% | SNB-19 CNS 102% | U251 CNS 101% | PC-3 prostate 104% | SK-MEL-5 melanoma 107% | UACC-62 melanoma 103% | LOX IMVI melanoma 102% | SK-MEL-28 melanoma 116% | EKVX NSCLC 119% | SN12C renal 98.4% | UO-31 renal 94.7% | TK-10 renal 100% | ACHN renal 111% | CAKI-1 renal 108% | A498 renal 117% | CCRF-CEM leukemia 102% | MOLT-4 leukemia 101%

Oc1ccc(N=Nc2ccc(Br)cc2)c(O)c1
inactive: HCT-15 colon 21.2% | HT29 colon 93.5% | SNB-19 CNS 38.5% | U251 CNS 16.8% | PC-3 prostate 17% | SK-MEL-5 melanoma 11.1% | UACC-62 melanoma 39.4% | LOX IMVI melanoma 51.9% | SK-MEL-28 melanoma 51.2% | EKVX NSCLC 47.4% | SN12C renal 54.1% | UO-31 renal 30.3% | TK-10 renal 39.2% | ACHN renal 49.8% | A498 renal 23.5% | MOLT-4 leukemia 21.2%
active: SK-MEL-2 melanoma -5.42% | CAKI-1 renal 3.01% | CCRF-CEM leukemia -20%

Cc1ccc(N)cc1[N+](=O)[O-]
inactive: HCT-15 colon 106% | HT29 colon 123% | SNB-19 CNS 113% | U251 CNS 98.8% | PC-3 prostate 95.8% | SK-MEL-5 melanoma 111% | UACC-62 melanoma 105% | LOX IMVI melanoma 101% | SK-MEL-2 melanoma 128% | EKVX NSCLC 113% | SN12C renal 109% | TK-10 renal 107% | ACHN renal 108% | CAKI-1 renal 102% | A498 renal 117% | CCRF-CEM leukemia 84.6% | MOLT-4 leukemia 76.3%

COc1cc2cc(OC(C)=O)c3cc4c(cc3c2c(OC)c1OC)OCO4
inactive: HCT-15 colon 99.7% | HT29 colon 101% | SNB-19 CNS 105% | U251 CNS 103% | PC-3 prostate 94.7% | SK-MEL-5 melanoma 99.5% | UACC-62 melanoma 103% | LOX IMVI melanoma 94.9% | SK-MEL-28 melanoma 105% | SK-MEL-2 melanoma 109% | EKVX NSCLC 95% | SN12C renal 101% | UO-31 renal 89% | TK-10 renal 101% | ACHN renal 101% | CAKI-1 renal 99% | A498 renal 92.5% | MOLT-4 leukemia 96.6%
active: CCRF-CEM leukemia 2.13%

CCOC(=O)C1=C(C)NC(=O)NC1c1cccs1 (configuration not stated)
inactive: HCT-15 colon 103% | SNB-75 CNS 103% | SNB-19 CNS 113% | U251 CNS 109% | PC-3 prostate 102% | SK-MEL-5 melanoma 104% | UACC-62 melanoma 115% | LOX IMVI melanoma 101% | SK-MEL-28 melanoma 106% | EKVX NSCLC 109% | SN12C renal 103% | UO-31 renal 87.7% | TK-10 renal 108% | ACHN renal 113% | A498 renal 125% | CCRF-CEM leukemia 95.8% | MOLT-4 leukemia 82.7%

Cc1cc(Cc2cc(C)c(N)cc2N)c(N)cc1N
inactive: HCT-15 colon 103% | SNB-75 CNS 91.4% | SNB-19 CNS 96.3% | U251 CNS 88.9% | PC-3 prostate 85.4% | SK-MEL-5 melanoma 91.9% | UACC-62 melanoma 95.5% | LOX IMVI melanoma 87.3% | SK-MEL-28 melanoma 112% | SK-MEL-2 melanoma 96.7% | EKVX NSCLC 109% | SN12C renal 88.3% | UO-31 renal 77.2% | TK-10 renal 146% | ACHN renal 98.8% | A498 renal 98.8% | CCRF-CEM leukemia 96.8% | MOLT-4 leukemia 73.2%

O=c1c2ccccc2c(Br)c(Br)c2ccccc12
inactive: HCT-15 colon 98% | SNB-75 CNS 119% | SNB-19 CNS 101% | U251 CNS 91% | PC-3 prostate 95.7% | SK-MEL-5 melanoma 109% | UACC-62 melanoma 95.6% | SK-MEL-28 melanoma 106% | EKVX NSCLC 105% | SN12C renal 96.8% | TK-10 renal 23.6% | ACHN renal 53.7% | CAKI-1 renal 56.5% | A498 renal 113% | CCRF-CEM leukemia 30.7% | MOLT-4 leukemia 53.6%
active: LOX IMVI melanoma 3.1% | UO-31 renal -35.2%

O=C1c2ccccc2C(=O)c2c1ccc(C(=O)O)c2[N+](=O)[O-]
inactive: HCT-15 colon 105% | SNB-75 CNS 91.2% | SNB-19 CNS 109% | U251 CNS 99.6% | PC-3 prostate 94.8% | SK-MEL-5 melanoma 109% | UACC-62 melanoma 106% | LOX IMVI melanoma 88.4% | SK-MEL-28 melanoma 101% | SK-MEL-2 melanoma 119% | EKVX NSCLC 109% | SN12C renal 101% | UO-31 renal 85.1% | TK-10 renal 109% | ACHN renal 98.8% | CAKI-1 renal 98.8% | A498 renal 84% | MOLT-4 leukemia 93.5%

NNc1ccccc1C(=O)O
inactive: HCT-15 colon 99.1% | SNB-75 CNS 89.4% | SNB-19 CNS 113% | U251 CNS 107% | PC-3 prostate 99.1% | SK-MEL-5 melanoma 103% | UACC-62 melanoma 107% | LOX IMVI melanoma 101% | SK-MEL-28 melanoma 118% | SK-MEL-2 melanoma 102% | EKVX NSCLC 116% | SN12C renal 116% | UO-31 renal 87.9% | TK-10 renal 110% | ACHN renal 98.9% | CAKI-1 renal 110% | A498 renal 98.1% | MOLT-4 leukemia 107%

Reference: PubChem BioAssay (NCI)
